# KDM5B inhibitor: inhibitors of human KDM5B histone demethylase. Q9UGL1. KDM5B demethylase, FDH-coupled NADH fluorescence (FDH is formaldehyde dehydrogenase). Potency, µM (series often up to 57.7 µM), most hits filed as inhibitors. 2.6% of 220,000 active. AID 1347165; active = well fitted inhibition curve with a large enough effect; inconclusive = small, poorly fitted or top-dose-only effect; inactive = no such curve, though single readings can be large or run the other way; note: nearly all actives have a fitted effect of over 70% in size
#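 Inhibition is measured as reduced NADH fluorescence generation from FDH coupling to formaldehyde release. Truncated KDM5BΔAP at 200 nM final acts on H3K4me3 peptide (12.5 µM in substrate mix) in pH 7.5 HEPES buffer with Tween-20, 30 min, room temperature.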
# IP6K1 inhibitor: inhibitors of human IP6K1 | 0.81% of 140,000 active | Q92551 | IP6K1 kinase, ADP-Glo luminescence, 2 h; active compounds read low | activity change, % (series mostly up to about 58 µM); in the data active = activity change below about -25%
#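 ADP-Glo luminescence measures ADP made by human IP6K1 during a 2 h RT reaction with ATP/IP6 (mix at 1.3 mM/130 uM); top library doses 57.5 and 19.1 uM final.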
# Hits are given with their value; i = inactive; ? = inconclusive; nt = no result shown; ! = a repeat was not active. In the library only some 2.7% were active in any assay of this set; here they are far more common.
SMILES,KDM5B inhibitor,IP6K1 inhibitor
O=C(NC1CCCC1)c1cccc2ccccc12,i,nt
CC1(O)CCCN(c2ccc(-c3nc(CCCc4ccccc4)no3)cn2)C1 (stereo not given),22µM,i
Cc1noc(C)c1-c1cc2cc(C(C)C)oc2c(N2CCN(C)C(=O)C2)n1,?,i
COc1ncccc1-c1nccc2c(=O)cc(-c3cccnc3)oc12,35.5µM,i
N#Cc1ccc(CN2CCc3nc(C(=O)NCc4cccc(F)c4)oc3CC2)cc1,?,i
CN(C)CC(=O)Nc1ccc2n(c1=O)C[C@H]1C[C@@H]2CN(C(=O)c2ccc(-c3ccccc3)cc2)C1,i,i
Cc1noc(-c2ccn3c(CNC(=O)c4cccnc4)nnc3c2)n1,i,i
COc1ccc(Nc2ccc3c(n2)CN(Cc2ccc(C(F)(F)F)cc2)C(=O)CO3)cn1,11.2µM,i
CCCc1noc(-c2ccn3c(CNC(=O)c4cccc(Cl)c4)nnc3c2)n1,?,i
COc1ccc(OC)c(NC(=O)c2c(C)oc3ccn(Cc4cccc(F)c4)c(=O)c23)c1,25µM,i
Cc1ccccc1CN1Cc2nc(-c3c(C)noc3C)ccc2OCC1=O,35.5µM,i
N#Cc1cccc(NC(=O)N2Cc3[nH]cnc3C[C@H]2c2nc(-c3ccc(Cl)cc3)no2)c1,?,i
COc1cc(SC)ccc1C(=O)N[C@H]1C[C@H]2C(=O)Nc3ccc(-c4ccc5c(c4)OCO5)cc3C(=O)N2C1,32µM,i
CCc1cnc(N2CCC(COc3ccc4c(cnn4CC[S+](C)(=O)[O-])c3)CC2)nc1,32µM,i
CC(C)NC(=O)N1CCC2(CC1)CN(C(=O)c1ccnc(N)c1)Cc1ccccc1O2,79µM,i
CCN1CC2(CCN(C(=O)c3cccc(Cn4cccn4)c3)CC2)OC1=O,i,i
O=C1[C@H]2CN(Cc3ccc(F)cc3)C[C@H]2C(=O)N1CCN1CCc2ccccc2C1,?,i
NC(=O)C(c1ccccc1)N(Cc1cccs1)C1CC1 (stereo not given),i,nt
Cn1ncc2c(NCc3ccccc3Cl)nc(NCCO)nc21,?,i
COc1cccc(-c2ccnc3nc(Cc4ccc(F)cc4)nn23)c1,25µM,i
O=C(NC1CCCCC1)c1cc2n(n1)CC(c1ccc3c(c1)OCO3)OC2 (stereo not given),i,i
Cc1ccc(-c2cccc(CN3CCCC3C(=O)NCC(F)F)c2)cc1Cl (stereo not given),nt,i
Cc1cccc(NC(=O)NCC2Cn3cccc3CN2C)c1 (stereo not given),?,i
Cn1ncc2c(C(=O)N3CCCC3)cc(-c3ccc([S+](C)(=O)[O-])cc3)nc21,89µM,i
Cc1cccc(C(=O)NC(C)c2ccc(-c3ccccc3)cc2)c1 (stereo not given),i,nt
SMILES,KDM5B inhibitor,IP6K1 inhibitor
CC(=O)N1CCC2(CC1)OC(=O)N(Cc1ccccc1)C2(C)c1ccccc1 (stereo not given),i,i
CC(C)C(NC(=O)CSc1cc(Cl)ccc1Cl)c1ccc2c(c1)OCCCO2 (stereo not given),i,nt
CCOC(C(=O)N(CC)CC(=O)NCc1cccs1)(c1ccccc1)c1ccccc1,i,nt
COC(=O)CNC(=O)c1cc(Br)cn2ccnc12,32µM,i
Cc1cc2c(-c3cccc(S(C)(=O)=O)c3)nc(-c3c(C)noc3C)cc2[nH]1,35µM,i
CC(C)NC(=O)N1Cc2ccccc2OC2(CCN(C(=O)c3ccc4[nH]ccc4c3)CC2)C1,i,i
C=CCNC(=O)C(NC(=O)c1ccc(OC)cc1)C1CCN(C(=O)C2CC2)CC1 (stereo not given),i,i
Cc1ccc(-c2ccc(C=O)cc2)c(C)c1,?,i
COc1ccc2[nH]c(C(=O)NCc3ccco3)cc2c1OC,i,nt
CN1Cc2nc(-c3ccc4c(c3)OCO4)ccc2OCC1=O,31.6µM,i
CC(=O)N/N=C/c1cc(Cl)ccc1OCCOCCOc1ccc(C)cc1,i,nt
CC(C)c1ccc(C(O)Cn2ccn3nc(-c4ccc(F)cc4)cc3c2=O)cc1 (stereo not given),25µM,i
Cc1ccc(-c2cn3c(n2)CO[C@@H](CNS(C)(=O)=O)C3)cc1,40µM,i
COc1ccc(-c2cc3nc4c(c(=O)n3[nH]2)CN(C(=O)CC(C)C)CC4)cc1,?,i
CCOC(=O)C1(Cc2ccc(OC)cc2)CCN(C(=O)c2cccc(Cl)c2)CC1,?,i
Fc1ccc(-c2noc([C@@H]3Cc4nc[nH]c4CN3Cc3cc4ccccc4o3)n2)cc1Cl,28µM,i
COc1ccccc1C(=O)NC1CCCN(c2ccc3nnc(C)n3n2)C1 (stereo not given),nt,i
Fc1ccc(-c2noc([C@@H]3Cc4nc[nH]c4CN3Cc3cccs3)n2)cc1Cl,i,i
COC1CCCN(c2cc(-c3cccnc3)nc3c(C)noc23)C1 (stereo not given),i,i
Cc1oc2cc(OCC(=O)NCc3ccccc3)ccc2c(=O)c1Oc1ccccc1,i,nt
O=C(Nc1ccc(Cl)cc1)c1cc2n(n1)CC(c1ccc3c(c1)OCO3)OC2 (stereo not given),28µM,i
Cc1nccc(N2CCC(Oc3cnc4c(ccn4CCN[S+](C)(=O)[O-])c3)CC2)n1,?,i
COc1ccc(C(=O)N[C@H]2COC[C@H]2Cc2cc(C)no2)c(F)c1F,?,i
COc1ccc(Cn2c(Oc3ccc(C)c(C)c3)nc3c2c(=O)n(C)c(=O)n3C)cc1,i,nt
CC1CCCN(C(=O)C2CCN(C(=O)c3ccc(-c4cncnc4)cc3)CC2)C1 (stereo not given),nt,i
SMILES,KDM5B inhibitor,IP6K1 inhibitor
COc1cccc(C(=O)NCc2nnc3c(-c4nc(C)no4)cccn23)c1,28µM,i
Cc1ccc(C(=O)NCc2nnc3cc(-c4nc(C5CC5)no4)ccn23)cc1F,?,i
CCN(Cc1cc(=O)oc2c(C)c(O)ccc12)C1CC1,i,nt
c1ccc(-c2noc(-c3cncnc3NCc3ccc4c(c3)OCO4)n2)cc1,13µM,i
COc1ccc(-c2ccc(C(=O)N3CCCC(C)C3)c(Cl)c2)nn1 (stereo not given),nt,i
CC(=O)N1CCCC2(C1)CN(C)c1ccc(C(=O)NCC3CC3)cc12 (stereo not given),28µM,i
CCc1cccc(NC(=O)c2sc3nc[nH]c(=O)c3c2C)c1,i,i
O=C(c1nc(-c2cccnc2)c2cnccn12)N1CCOCC1,i,i
CCN1c2cc(C(=O)Nc3ccc(-n4ccnc4)cc3)ccc2C(=O)N2CCCCCC21 (stereo not given),?,i
CCOc1ccc(-c2cc3c(=O)n(CCNC(=O)c4ccc(C)cc4)ccn3n2)cc1,i,i
CC1(O)CCCN(Cc2cc3cc4c(cc3nc2-c2ccc(Cl)cc2)OCO4)C1 (stereo not given),?,i
CCCn1cc(-c2ccnc(NCc3cccc(C)c3)n2)c(C)n1,28µM,i
Cc1ccc(S(=O)(=O)C(C#N)c2nc3ccccc3nc2N(C)C)cc1 (stereo not given),i,nt
CCCCn1c(=O)[nH]c(=O)c2c1nc(CSc1nnnn1-c1ccc(C)cc1C)n2CCC,i,nt
CCn1ccc(C(=O)N2CCCC3(C2)Nc2cccnc2NC3=NCc2ccccc2)n1 (stereo not given),28µM,i
Cn1c(CN2CCOC[C@H]2c2ncc(-c3ccc(Cl)s3)[nH]2)nc2ccccc21,i,i
c1ccc(-c2nc3ccncc3[nH]2)nc1,126µM!,i

# Assay outcomes deposited in PubChem by National Center for Advancing Translational Sciences (NCATS).
